# Bioassay records deposited in PubChem by National Center for Advancing Translational Sciences (NCATS).
# L3MBTL1 block: L3MBTL1 (human) inhibition; Q9Y468; AlphaScreen L3MBTL1–H3K9me1 peptide binding; Potency, µM (titrated, usually from 57.1 µM), inactives show top-dose activity, negative = inhibition, usual class: inhibitors; 0.66% of 230,000 active; also: % is scaled to controls: 0 for no effect and ±100 for the full control effect; nearly all actives have a fitted effect of over 60% in size
#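 Displacement of a biotinylated histone H3(1-15) peptide monomethylated at Lys9 (75 nM) from L3MBTL1 (50 nM) was measured by AlphaScreen after a 30 min room-temperature compound incubation; cefsulodin titration served as intraplate control.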
# G9a inh: inhibitors of human histone lysine methyltransferase G9a | 8.8% of 350,000 active | G9a H3K9 monomethylation, AlphaScreen, 2 h | Potency, µM (highest dose often 102 µM), without a hit: at the top dose activity, negative = inhibition, actives largely listed as inhibitors | Q96KQ7; also: % is scaled to controls: 0 for no effect and ±100 for the full control effect; nearly all actives have a fitted effect of over 75% in size
#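 G9a (20 nM) preincubated 15 min RT with compounds, then 500 nM biotinylated H3K9 peptide and 20 uM SAM added; 2 h RT reaction. Monomethyl-H3K9 product detected by AlphaScreen with anti-H3K9me1 antibody, streptavidin donor and anti-rabbit IgG acceptor beads.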
# Sfp PPTase inh: Sfp phosphopantetheinyl transferase inhibition | 3.5% of 310,000 active | Q9F4F7 | Potency, µM, without a hit: largest response in the series, negative = inhibition, most hits filed as inhibitors | AID 1490 | Biochemical Sfp PPTase activity, qHTS;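 also: the enzyme is Sfp with the accession as filed and its product quenches rhodamine fluorescence; 0% = enzyme reaction without inhibitor and -100% = no enzyme wells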
#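 Sfp 15 nM + cpd, 15 min RT; start w/ rhodamine-CoA 5 uM, BHQ-2-YbbR 12.5 uM (final); 50 mM Hepes pH 7.6, 10 mM MgCl2, 0.01% NP-40, 0.01% BSA; read 525/598 nm at 0 and 30 min.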
# HP1b chromo inh: blocks HP1-beta chromodomain binding to methylated histone tails. P83916. AlphaScreen HP1-beta / biotin-H3K9me3 peptide binding. Potency, µM (series often up to 114 µM), for inactives: at the highest dose activity change, negative = inhibition, most hits filed as inhibitors. 0.56% of 390,000 active. AID 540317; also: nearly all actives have a fitted effect of over 70% in size
#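 Compound inhibition of the preformed complex between 50 nM HP1-beta and 50 nM biotinylated H3K9me3 peptide was read by AlphaScreen. Buffer was PBS pH 7.4 with 0.01% Tween-20. Incubations ran 30 min at room temperature, with 10 ug/mL donor/acceptor beads.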
# BAZ2B block: inhibitors of human BAZ2B bromodomain. AlphaScreen BAZ2B-H3K14Ac peptide displacement. Q9UIF8. Potency, µM (series often up to 114 µM), for the others: top-dose activity change, negative = inhibition, hits mostly inhibitors. AID 504333. 4.4% of 360,000 active; also: % is scaled to controls: 0 for no effect and ±100 for the full control effect; nearly all actives have a fitted effect of over 60% in size
#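 Compounds, titrated to a top concentration of 110 uM, were incubated 30 min at room temperature with preformed BAZ2B/acetyl-K14 H3 peptide complex (50 nM each). Proximity signal was measured by AlphaScreen after 20 min with beads.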
# JMJD2A Tudor: JMJD2A Tudor domain (human) inhibition. O75164. AlphaScreen JMJD2A-Tudor / H3K4me3 peptide binding. Potency, µM (doses to about 114 µM), inactives show at the highest dose activity change, negative = inhibition, usual class: inhibitors. 4.4% of 390,000 active. AID 504339; also: % is scaled to controls: 0 for no effect and ±100 for the full control effect; nearly all actives have a fitted effect of over 50% in size
# Target sequence (O75164 whole entry, looked up, the tested form may be a part): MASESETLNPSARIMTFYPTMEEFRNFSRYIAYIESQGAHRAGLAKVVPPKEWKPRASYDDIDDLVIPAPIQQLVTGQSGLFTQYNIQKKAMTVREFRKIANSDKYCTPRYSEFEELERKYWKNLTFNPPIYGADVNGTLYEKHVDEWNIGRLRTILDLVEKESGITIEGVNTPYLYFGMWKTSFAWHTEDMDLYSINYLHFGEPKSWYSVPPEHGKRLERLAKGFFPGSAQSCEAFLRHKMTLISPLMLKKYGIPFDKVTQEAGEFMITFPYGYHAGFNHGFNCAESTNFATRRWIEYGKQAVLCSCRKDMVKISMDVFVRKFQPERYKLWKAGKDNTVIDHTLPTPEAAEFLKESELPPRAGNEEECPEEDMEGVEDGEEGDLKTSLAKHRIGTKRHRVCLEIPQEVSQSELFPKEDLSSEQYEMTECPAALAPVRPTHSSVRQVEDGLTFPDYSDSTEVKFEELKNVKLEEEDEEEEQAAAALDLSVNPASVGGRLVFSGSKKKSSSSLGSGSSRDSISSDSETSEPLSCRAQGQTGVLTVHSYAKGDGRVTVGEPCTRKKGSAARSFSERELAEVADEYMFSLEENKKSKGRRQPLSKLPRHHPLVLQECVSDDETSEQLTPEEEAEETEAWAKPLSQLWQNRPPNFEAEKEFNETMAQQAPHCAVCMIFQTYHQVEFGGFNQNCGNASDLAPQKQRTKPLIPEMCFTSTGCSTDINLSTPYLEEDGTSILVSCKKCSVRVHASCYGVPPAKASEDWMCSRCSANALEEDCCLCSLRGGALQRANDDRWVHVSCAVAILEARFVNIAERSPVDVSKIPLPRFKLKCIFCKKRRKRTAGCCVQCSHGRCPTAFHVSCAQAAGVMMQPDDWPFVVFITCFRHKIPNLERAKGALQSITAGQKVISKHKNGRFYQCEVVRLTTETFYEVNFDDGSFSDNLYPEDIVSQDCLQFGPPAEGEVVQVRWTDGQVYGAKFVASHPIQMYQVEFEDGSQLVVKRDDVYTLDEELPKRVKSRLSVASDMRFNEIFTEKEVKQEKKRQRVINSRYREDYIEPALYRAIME
# * = called active by the depositor; u = inconclusive; x = no result shown; ! = not confirmed by another sample; [ ] = remark or other dose. This is a sample that favours compounds with a hit; in the whole collection about 12% have one here. Calls follow the shape of the dose curve; as a rule, active = well fitted curve in the direction sought with a large enough effect; inconclusive = small, poorly fitted or top-dose-only effect, or another doubt; inactive = no such curve, though single readings can be large; an effect the other way counts as inactive or inconclusive. Potency is read from the fitted curve at half-maximal effect.
SMILES,L3MBTL1 block,G9a inh,Sfp PPTase inh,HP1b chromo inh,BAZ2B block,JMJD2A Tudor
CCOC(=O)c1c(C)n(CCN2CCN(C)CC2)c2ccc(OC)cc12,-2%,u,7%,u,-34%,18µM*
Clc1cccc(CN2CCCCC2c2cccnc2)c1 (stereo unspecified),-5%,56µM*,50µM*,50%,u,-13%
CCCOCCN(C(=O)CCl)c1c(CC)cccc1CC,x,x,14%,x,x,x
CC[N+](C)(CC)CCCOC(=O)C(O)(c1ccccc1)C1CCCCC1 (stereo unspecified),10%,u,-2%,u,-28%,40µM*
COc1ccccc1CN1CCCC2(CCN(C(=O)Oc3ccccc3)CC2)C1,x,-5%[12.7 µM],16%,x,x,x
CC1(C)[C@H](C(=O)O[C@H](C#N)c2cccc(Oc3ccccc3)c2)[C@@H]1C=C(Br)Br,x,x,-23%,x,x,x
CN(C[C@H](Cc1ccccc1)N(C[C@H](Cc1ccccc1)N(CCC(C)(C)C)N=O)N=O)N=O,-6%,2%[12.7 µM],12%,37%,u,u
COc1ccccc1N1CCN(Cc2ccc(Br)s2)CC1,-17%,-2%[12.7 µM],-22%,u,50µM*,0.89µM*
O=C(NCc1ccc(Cl)cc1)C1CCCN(C(=O)c2cnn(-c3ccc(F)cc3)c2-n2cccc2)C1 (stereo unspecified),x,u,x,18%,-26%,-37%
COc1cc(CN2CCN(C(=O)COc3ccccc3)CC2)cc(OC)c1OC,-3%,u,-23%,-20%,u,3.2µM*
O=C1NC(=O)c2c1c1c3ccccc3n3c1c1c2c2ccccc2n1C1CCC3O1,x,x,2%,x,x,x
N#CC(C#N)=Cc1ccc(C=C(C#N)C#N)cc1,-10%,50µM*,u,26%,-23%,-14%
O=C(O)c1ccccc1N=Nc1c(O)[nH]c(=O)[nH]c1=O,-17%,u,-6%,37%,-15%,-13%
OC(Cn1cncn1)(Cn1cncn1)c1ccc(F)cc1F,x,-23%[2.33 µM],7%,68%,x,1%
Cn1cnc([N+](=O)[O-])c1Sc1ccc([N+](=O)[O-])cc1,-2%,x,56µM*,2%,-8%,-12%
O=C1C=CC[C@@H]2[C@H]3CCCN4CCC[C@@H](CN12)[C@@H]34,x,x,-7%,x,x,x
COc1cccc(C(=O)C2CCCN(Cc3ccccn3)C2)c1 (stereo unspecified),-11%,x,-9%,7%,-10%,-19%
O=C1CCCN1C(=O)c1cncc(Br)c1,x,-4%,11%,8%,u,-9%
CN1C(=O)CCS(=O)(=O)[C@H]1c1ccc(Cl)cc1,x,x,3%,x,x,x
Nn1c(COc2ccc(Cl)cc2)n[nH]c1=S,10%,1.8µM*,35µM*,-8%,-14%,32µM*
CC(C)OP(=O)(OC(C)C)C(Nc1ccc([N+](=O)[O-])cc1)c1cccc([N+](=O)[O-])c1 (stereo unspecified),-13%,-49%,4%,9%,-28%,u
Cc1ccc(CN2CCN(Cc3ccccc3F)CC2)cc1,0%,13µM*,-27%,u,22µM*,20µM*
CC1Cc2cc3c(cc2C(c2ccc(N)cc2)=NN1)OCO3 (stereo unspecified),x,8.9µM*,x,x,x,x
C=CCn1c(C)c(C=C2C(=O)NC(=O)NC2=O)c2ccccc21,-10%,50µM*,-8%,22%,-38%,-30%
CCN(CC(=O)Nc1ccccc1C(F)(F)F)C(=O)Cn1c(=O)cnc2ccccc21,3%,u,x,0%,1%,-17%
SMILES,L3MBTL1 block,G9a inh,Sfp PPTase inh,HP1b chromo inh,BAZ2B block,JMJD2A Tudor
O=C(Cc1ccc(Cl)c(Cl)c1)N1CCCC[C@H]1CN1CCCC1,x,x,-9%,x,x,x
O=C1NC(=O)C(=Cc2ccc(N3CCOCC3)cc2)C(=O)N1,4%,45µM*,-8%,50%,-3%,0%
COC(=O)[C@H]1[C@H](c2ccccc2)C(=O)[C@@]2(O)c3ccccc3O[C@@]12c1ccccc1,x,x,11%,x,x,x
N#Cc1cccc(NC(=O)N2CCCC3(CCN(C(=O)Oc4ccccc4)CC3)C2)c1,x,-3%[12.7 µM],11%,x,x,x
O=C1NC(=O)C(=Cc2ccc(-c3ccc(S(=O)(=O)N4CCOCC4)cc3)o2)C(=O)N1,-6%,7.1µM*,8.9µM*,45%,-5%,-22%
C/C(=N\Nc1ccccc1)c1c(O)n(Cc2ccccc2)c(=O)[nH]c1=O,15%,10µM*,-5%,29%,-11%,u
CC1CCCN(C(=O)C2CCC(CNc3c(N4CCCCC4)c(=O)c3=O)CC2)C1 (stereo unspecified),7%,-8%[59 µM],13%,58%,1%,-3%[11.4 µM]
CCOc1ccccc1N1CCN(Cc2cccc(OC)c2OC)CC1,-8%,u,-1%,u,u,1.8µM*
Cc1c(CCN)ccc2c1[nH]c1ccccc12,x,25%[0.501 µM],u,24%,-19%,-7%
CC/C(=N\NC(N)=O)c1c(O)[nH]c(=O)[nH]c1=O,x,u,u,24%,-9%,-22%
CO/C1=C\C(C)=C\[C@@H](C)[C@@H](O)[C@H](C)C/C(C)=C/C=C/[C@H](OC)[C@H]([C@@H](C)[C@@H](O)[C@H](C)[C@H]2C[C@@H](O)[C@H](C)[C@@H](C(C)C)O2)OC1=O,x,26%[59 µM],-18%,x,x,x
Cc1ccccc1N1CCN(Cc2ccc3c(c2)OCO3)CC1,4%,7.9µM*,-6%,4%,u,5.6µM*
O=C1C[C@@H]2OCC=C3CN4CC[C@]56c7ccccc7N1[C@@H]5[C@@H]2[C@H]3C[C@H]46 (tested in a mixture with another compound),x,9%[59 µM],-9%,x,x,x
CN(C)CCN(C(=O)c1cc(Cl)sc1Cl)c1nc2ccc(F)cc2s1,-2%,11µM*,-4%,-14%,u,u
CC[C@H](C)/C=C(C)/C=C/C1=CC2=C(Cl)C(=O)[C@@](C)(OC(C)=O)C(=O)C2=CO1,x,x,x,50µM*,x,56µM*
Oc1ccc(C[C@H]2NCCc3cc(O)c(O)cc32)cc1O,x,u,71µM*,79µM*,-19%,40µM*
CC(=O)O[C@@]12CO[C@@H]1C[C@H](O)[C@@]1(C)C(=O)[C@H](O)C3=C(C)[C@@H](OC(=O)[C@H](O)[C@@H](NC(=O)c4ccccc4)c4ccccc4)C[C@@](O)([C@@H](OC(=O)c4ccccc4)C12)C3(C)C (stereo partly specified),x,17%[12.7 µM],11µM*,17%,-8%,-22%
COc1cc([C@H]2c3cc4c(cc3[C@@H](O)[C@@H]3COC(=O)[C@H]23)OCO4)cc(OC)c1OC,x,18%[21.5 µM],11%,x,x,x
CN(C)c1ccc(C=C2C(=O)NC(=S)NC2=O)cc1,x,x,x,-3%,x,50µM*
CNC1[C@@H](O)C(OC2C(N)C[C@H](N)[C@@H](O[C@@H]3OC(C(C)O)C(O)C(O)C3N)C2O)OC[C@]1(C)O (stereo partly specified),x,u,-10%,x,x,x
